Results: PubChem BioAssay (NCATS)
Values without a mark were called inactive. Records with an inconclusive call do not appear. A call without a number means that no potency is given here. Active and inactive are the calls of the source. Unless noted, the call rests on the fitted dose curve; in most records, active means well fitted curve in the direction sought with a large enough effect; inconclusive means small, poorly fitted or top-dose-only effect, or another doubt; inactive means no such curve, though single readings can be large; an effect the other way counts as inactive or inconclusive.

Assays:
[1] = target: Lysosomal acid glucosylceramidase (Homo sapiens) (UniProt P04062); test: Glucocerebrosidase-p2 (AID 348; in the data active means potency below about 10 µM; further: potency means the concentration at half of the fitted maximal effect); conditions: purified GBA, blue fluorogenic substrate, 40 min
Lysosomal acid glucosylceramidase (Homo sapiens), sequence (P04062 whole entry, looked up): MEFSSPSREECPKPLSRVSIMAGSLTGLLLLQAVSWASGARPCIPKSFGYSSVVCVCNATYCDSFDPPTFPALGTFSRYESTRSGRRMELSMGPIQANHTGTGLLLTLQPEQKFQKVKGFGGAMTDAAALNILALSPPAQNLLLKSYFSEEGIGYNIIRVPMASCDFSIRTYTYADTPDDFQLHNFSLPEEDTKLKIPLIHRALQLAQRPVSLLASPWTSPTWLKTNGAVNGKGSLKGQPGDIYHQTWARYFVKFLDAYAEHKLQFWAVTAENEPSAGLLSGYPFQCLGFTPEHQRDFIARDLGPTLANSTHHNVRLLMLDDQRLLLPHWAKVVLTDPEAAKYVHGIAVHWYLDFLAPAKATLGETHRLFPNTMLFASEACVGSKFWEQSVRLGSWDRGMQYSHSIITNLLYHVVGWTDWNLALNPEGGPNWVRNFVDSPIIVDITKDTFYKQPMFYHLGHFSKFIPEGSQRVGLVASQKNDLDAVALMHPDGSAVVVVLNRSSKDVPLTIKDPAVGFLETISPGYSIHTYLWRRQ
How it was run: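 Compounds titrated from 0.6 nM upwards against 0.2 nM enzyme in pH 5.9 citric acid/KH2PO4, taurocholate, tween-20; blue fluorogenic substrate 80 uM, 40 min room temperature, stopped and read Ex 365/Em 440 for AC50.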

[2] = AP1 Signaling Pathway (AID 357; active means well fitted curve in either direction with a large enough effect, not every such curve was filed as active;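 further: ME-180 reporter cells stimulated with EGF at its EC50 level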); conditions: ME-180 AP-1-bla reporter, EGF-induced, beta-lactamase ratio, 5 h; at 7.69 µM (top of the series) unless noted
How it was run: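 Read-out was the 460nm/530nm emission ratio (excitation 405nm) after CCF4 loading for 2.5 hours at room temperature. Cells carried an AP-1-driven beta-lactamase reporter, were stimulated with EC50 EGF plus compound for 5 hours, and AC50 values came from titrations.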

[3] = target: Cytochrome P450 1A2 (Homo sapiens) (UniProt P05177); test: p450-cyp1a2 (AID 410; calls by dose curve; further: potency means the concentration at half of the fitted maximal effect); conditions: recombinant CYP1A2, luciferin-ME demethylation, luminescence; series mostly up to 57 µM
Cytochrome P450 1A2 (Homo sapiens), sequence (P05177 whole entry, looked up): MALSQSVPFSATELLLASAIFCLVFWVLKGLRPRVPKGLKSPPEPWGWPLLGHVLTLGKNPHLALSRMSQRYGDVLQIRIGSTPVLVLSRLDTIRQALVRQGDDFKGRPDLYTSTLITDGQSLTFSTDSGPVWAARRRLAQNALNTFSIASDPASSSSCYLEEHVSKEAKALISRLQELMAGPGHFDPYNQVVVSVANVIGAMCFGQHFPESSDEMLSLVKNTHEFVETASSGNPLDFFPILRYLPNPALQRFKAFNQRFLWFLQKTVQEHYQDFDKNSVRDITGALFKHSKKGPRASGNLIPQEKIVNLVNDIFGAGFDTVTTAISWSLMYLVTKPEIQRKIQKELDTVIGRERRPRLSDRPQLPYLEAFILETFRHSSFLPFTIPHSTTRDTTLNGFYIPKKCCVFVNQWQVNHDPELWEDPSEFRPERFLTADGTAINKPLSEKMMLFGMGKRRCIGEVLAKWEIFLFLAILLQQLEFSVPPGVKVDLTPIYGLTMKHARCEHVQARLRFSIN
How it was run: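 20nM CYP1A2 with 100uM Luciferin-ME (at Km) in 100mM KPO4; compound preincubated 10 min, NADPH regeneration added, 60 min at room temperature. Luciferin quantified by luminescence after detection reagent; normalized to 57 uM furafylline.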

[4] = NFAT Signaling Pathway (AID 444; active means well fitted curve in either direction with a large enough effect, not every such curve was filed as active;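 further: carbachol stimulus at about its EC50 of 1 µM final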); conditions: Jurkat NFAT-bla M1, carbachol, beta-lactamase ratio, 5 h; at 7.69 µM (top of the series) unless noted
How it was run: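 Jurkat cells carrying an NFAT-driven β-lactamase reporter and co-transfected muscarinic M1 receptor were treated with compound plus carbachol (1 uM final, an EC50 level) for 5 h at 37 °C. CCF4 loading followed for 1 h at RT; 460/530 nm ratio gave %activity.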

[5] = target: Glucocorticoid receptor (Homo sapiens) (UniProt P04150); test: GR-GFP Redistribution (AID 450;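 active means compounds whose dose series gives a full or clear partial fitted curve of increased nuclear translocation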; further: potency means the concentration at half of the fitted maximal effect); conditions: U2OS GR-GFP nuclear translocation, laser cytometry, 2 h
Glucocorticoid receptor (Homo sapiens), sequence (P04150 whole entry, looked up, the tested form may be a part): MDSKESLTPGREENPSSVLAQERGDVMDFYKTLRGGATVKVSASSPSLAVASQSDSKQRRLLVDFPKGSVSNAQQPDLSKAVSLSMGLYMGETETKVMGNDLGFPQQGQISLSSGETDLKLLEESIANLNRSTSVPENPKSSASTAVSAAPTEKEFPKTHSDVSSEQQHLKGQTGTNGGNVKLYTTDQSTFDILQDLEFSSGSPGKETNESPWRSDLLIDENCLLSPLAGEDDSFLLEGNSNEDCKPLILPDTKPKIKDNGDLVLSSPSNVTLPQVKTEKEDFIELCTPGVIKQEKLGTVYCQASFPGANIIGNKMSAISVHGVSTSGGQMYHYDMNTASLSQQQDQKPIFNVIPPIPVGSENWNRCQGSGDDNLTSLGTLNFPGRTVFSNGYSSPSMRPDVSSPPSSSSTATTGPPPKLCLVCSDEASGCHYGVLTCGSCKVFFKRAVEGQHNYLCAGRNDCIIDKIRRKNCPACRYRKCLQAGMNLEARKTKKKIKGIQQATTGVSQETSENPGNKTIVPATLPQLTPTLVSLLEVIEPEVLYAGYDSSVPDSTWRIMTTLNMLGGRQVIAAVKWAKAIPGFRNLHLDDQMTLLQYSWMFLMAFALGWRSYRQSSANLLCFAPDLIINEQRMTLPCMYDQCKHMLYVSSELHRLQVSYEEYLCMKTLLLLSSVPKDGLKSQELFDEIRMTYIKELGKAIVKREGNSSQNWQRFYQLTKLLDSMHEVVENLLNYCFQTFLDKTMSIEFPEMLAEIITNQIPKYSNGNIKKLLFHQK

[6] = target: Glucocorticoid receptor (Homo sapiens) (UniProt P04150); test: GR-EFC Redistribution (AID 451; calls by dose curve; further: potency means the concentration at half of the fitted maximal effect); conditions: CHO-K1 GR-EFC translocation, beta-gal luminescence, 2 h
How it was run: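 CHO-K1 cells stably expressing nuclear-localized β-gal enzyme acceptor and GR fused C-terminally to the enzyme donor fragment; ligand-driven nuclear translocation restores β-gal by complementation. Compounds titrated up to 46 uM final, 2 h at 37 °C; luminescence read.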

[7] = target: Mitogen-activated protein kinase 10 (Mus musculus) (UniProt Q61831); test: JNK3 AlphaScreen Assay (AID 530; active means well fitted curve in either direction with a large enough effect, not every such curve was filed as active;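 further: kinase came from lysate of stimulated human HepG2 cells; signal reports phosphorylation of biotinylated GST-cJun 1-79 at Ser73 with 10 µM ATP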); conditions: JNK3 lysate, c-Jun phosphorylation; series mostly up to 57.1 µM
How it was run: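 Inhibitors reduce antibody binding to phosphorylated biotin-cJun, lowering AlphaScreen luminescence. Lysates from HepG2 cells pre-activated by IL-1beta plus TNF-alpha supplied JNK3; compounds were titrated.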

[8] = target: 3',5'-cyclic-AMP phosphodiesterase 4B (Homo sapiens) (UniProt Q07343); test: qHTS Assay for Inhibitors of PDE-IV (AID 607; active means well fitted activation curve with a large enough effect in the main read-out, with a control signal flat, not every such curve was filed as active); conditions: HEK293 ACTOne CNG channel cells, membrane potential fluorescence; series mostly up to 22.9 µM
3',5'-cyclic-AMP phosphodiesterase 4B (Homo sapiens), sequence (Q07343 whole entry, looked up): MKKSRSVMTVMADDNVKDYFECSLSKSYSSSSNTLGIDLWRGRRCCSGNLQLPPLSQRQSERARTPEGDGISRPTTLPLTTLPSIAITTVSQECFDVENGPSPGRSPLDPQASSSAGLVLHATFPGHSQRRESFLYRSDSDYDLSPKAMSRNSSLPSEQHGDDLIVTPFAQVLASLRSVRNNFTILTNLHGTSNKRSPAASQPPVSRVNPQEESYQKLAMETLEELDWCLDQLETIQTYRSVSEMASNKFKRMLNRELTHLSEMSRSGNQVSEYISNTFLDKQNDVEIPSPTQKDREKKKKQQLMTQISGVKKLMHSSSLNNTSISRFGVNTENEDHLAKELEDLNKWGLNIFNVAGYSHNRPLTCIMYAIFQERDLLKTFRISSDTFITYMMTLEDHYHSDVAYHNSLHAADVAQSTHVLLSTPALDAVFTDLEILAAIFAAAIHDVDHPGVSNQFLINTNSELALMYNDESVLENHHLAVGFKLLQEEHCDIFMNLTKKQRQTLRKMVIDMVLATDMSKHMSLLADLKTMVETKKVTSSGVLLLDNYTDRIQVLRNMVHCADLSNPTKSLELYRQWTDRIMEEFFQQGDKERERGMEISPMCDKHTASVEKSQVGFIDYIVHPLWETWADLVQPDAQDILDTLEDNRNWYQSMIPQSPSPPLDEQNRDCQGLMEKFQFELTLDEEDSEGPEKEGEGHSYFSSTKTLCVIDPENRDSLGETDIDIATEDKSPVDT
How it was run: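 Live HEK293 cells with a modified cyclic nucleotide-gated (CNG) channel report intracellular cAMP via membrane-potential dye fluorescence (ex 535/em 590 nm). Endogenous PDE-IV was targeted. Compounds were tested at up to 22.9 uM final; RO 20-1724 100 uM served as control.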

[9] = target: Cytochrome P450 3A4 (Homo sapiens) (UniProt P08684); test: qHTS Assay for Activators of Cytochrome P450 3A4 (AID 885); conditions: recombinant CYP3A4, Luciferin-PPXE luminescence, 60 min; series mostly up to 57.1 µM; further: nearly all actives have a fitted effect of over 65% in size
Cytochrome P450 3A4 (Homo sapiens), sequence (P08684 whole entry, looked up): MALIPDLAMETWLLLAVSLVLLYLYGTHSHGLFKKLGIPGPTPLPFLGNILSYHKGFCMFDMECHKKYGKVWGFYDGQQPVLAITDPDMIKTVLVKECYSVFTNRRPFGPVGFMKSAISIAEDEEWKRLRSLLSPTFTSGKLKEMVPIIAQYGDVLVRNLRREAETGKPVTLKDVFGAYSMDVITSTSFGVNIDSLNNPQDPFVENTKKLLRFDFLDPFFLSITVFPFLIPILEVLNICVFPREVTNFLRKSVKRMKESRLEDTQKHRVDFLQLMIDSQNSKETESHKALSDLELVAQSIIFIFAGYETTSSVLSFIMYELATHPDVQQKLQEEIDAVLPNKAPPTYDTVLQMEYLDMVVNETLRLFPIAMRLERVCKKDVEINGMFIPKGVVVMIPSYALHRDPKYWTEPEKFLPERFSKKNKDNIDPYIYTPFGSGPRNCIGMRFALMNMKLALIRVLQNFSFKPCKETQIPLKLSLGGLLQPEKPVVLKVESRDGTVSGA
How it was run: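 Quantitative HTS format: compounds preincubated with 20nM human CYP3A4 and Luciferin-PPXE substrate at KM, reaction started by NADPH regeneration, stopped after 60 min, luciferase luminescence read 20 min later.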

[10] = target: Dual specificity protein kinase CLK4 (Homo sapiens) (UniProt Q9HAZ1); test: qHTS Assay for Inhibitors of CDC-like Kinase 4 (Kinase-Glo Assay) (AID 1770); conditions: recombinant Clk4, Kinase-Glo ATP depletion luminescence; series mostly up to 66.7 µM; further: nearly all actives have a fitted effect of over 65% in size
Dual specificity protein kinase CLK4 (Homo sapiens), sequence (Q9HAZ1 whole entry, looked up): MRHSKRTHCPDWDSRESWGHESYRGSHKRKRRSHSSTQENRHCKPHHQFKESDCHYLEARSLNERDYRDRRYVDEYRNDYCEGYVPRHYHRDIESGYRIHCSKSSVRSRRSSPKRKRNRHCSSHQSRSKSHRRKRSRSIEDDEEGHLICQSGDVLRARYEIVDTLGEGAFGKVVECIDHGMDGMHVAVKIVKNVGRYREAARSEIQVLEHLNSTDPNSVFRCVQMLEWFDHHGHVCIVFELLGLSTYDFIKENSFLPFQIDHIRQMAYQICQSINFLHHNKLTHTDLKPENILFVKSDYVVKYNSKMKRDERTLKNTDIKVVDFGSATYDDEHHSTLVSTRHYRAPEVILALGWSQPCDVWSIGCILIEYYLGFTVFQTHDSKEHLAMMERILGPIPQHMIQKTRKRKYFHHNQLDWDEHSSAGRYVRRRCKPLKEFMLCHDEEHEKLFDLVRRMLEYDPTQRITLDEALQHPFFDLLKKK
How it was run: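 Readout: Kinase-Glo luminescence from ATP left after a 4.5 h room-temperature reaction of 25 nM Clk4 with 100 uM RS peptide and 1 uM ATP (final). Buffer: 25 mM Tris pH 7.5, 10 mM MgCl2.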

[11] = target: Dual specificity protein kinase CLK4 (Homo sapiens) (UniProt Q9HAZ1); test: qHTS Assay for Inhibitors of CDC-like Kinase 4 (ADP-Glo Assay) (AID 1771); conditions: recombinant CLK4, ADP-Glo luminescence; series mostly up to 80 µM; further: nearly all actives have a fitted effect of over 70% in size
How it was run: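 25 nM Clk4 with 100 uM RS repeat peptide and 1 uM ATP (final) in buffer with 2 mM MgCl2, 0.5 mM EGTA, 2.5 mM DTT, 0.01% Triton X-100; 1 h at room temperature; ADP-Glo luminescence for ADP formed.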

[12] = target: Dual specificity protein kinase CLK4 (Homo sapiens) (UniProt Q9HAZ1); test: qHTS Assay for Inhibitors of CDC-like Kinase 4 (ADP-FP Assay) (AID 1795); conditions: Transcreener ADP fluorescence polarization; series mostly up to 50 µM;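 further: recombinant human CLK4 phosphorylating RS repeat peptide at 1 µM ATP; nearly all actives have a fitted effect of over 60% in size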
How it was run: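 FP readout: Orange Transcreener ADP2 tracer (4 nM) plus ADP antibody, read after 30 min at room temperature. Kinase step: 6.25 nM Clk4, 100 uM RS peptide, 1 uM ATP, pH 7.5, 1 h.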

[13] = target: Ubiquitin carboxyl-terminal hydrolase 1 (Homo sapiens) (UniProt O94782); test: Inhibitors of USP1/UAF1: Pilot qHTS (AID 504865); conditions: purified USP1/UAF1, Ub-rhodamine cleavage fluorescence; series mostly up to 54.9 µM; further: nearly all actives have a fitted effect of over 35% in size; further: potency means the concentration at half of the fitted maximal effect;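 on activity change, negative = inhibition: rhodamine fluorescence freed from ubiquitin-rhodamine substrate followed over time; top concentration of the series differs between compounds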
Ubiquitin carboxyl-terminal hydrolase 1 (Homo sapiens), sequence (O94782 whole entry, looked up): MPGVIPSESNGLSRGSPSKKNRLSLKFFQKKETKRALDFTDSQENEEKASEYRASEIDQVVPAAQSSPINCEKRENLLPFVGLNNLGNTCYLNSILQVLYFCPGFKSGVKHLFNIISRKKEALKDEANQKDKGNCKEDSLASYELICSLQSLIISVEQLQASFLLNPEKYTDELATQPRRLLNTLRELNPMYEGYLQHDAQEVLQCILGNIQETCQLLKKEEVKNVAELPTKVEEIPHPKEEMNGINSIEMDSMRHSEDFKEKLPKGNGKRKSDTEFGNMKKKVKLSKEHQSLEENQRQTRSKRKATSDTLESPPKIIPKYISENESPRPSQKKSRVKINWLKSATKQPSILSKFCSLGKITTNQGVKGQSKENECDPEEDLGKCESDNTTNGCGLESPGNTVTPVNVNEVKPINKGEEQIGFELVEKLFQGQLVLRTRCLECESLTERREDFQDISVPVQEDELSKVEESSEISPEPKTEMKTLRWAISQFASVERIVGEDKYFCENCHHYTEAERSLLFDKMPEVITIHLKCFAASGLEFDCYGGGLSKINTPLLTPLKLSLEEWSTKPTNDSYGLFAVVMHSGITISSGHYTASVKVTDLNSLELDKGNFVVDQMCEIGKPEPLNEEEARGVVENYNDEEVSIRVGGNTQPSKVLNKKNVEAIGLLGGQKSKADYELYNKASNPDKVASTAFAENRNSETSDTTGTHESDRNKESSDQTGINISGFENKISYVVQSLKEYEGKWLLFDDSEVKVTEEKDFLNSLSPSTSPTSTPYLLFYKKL
How it was run: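 1nM USP1/UAF1 + cpd, 15 min RT; start w/ Ub-Rho 150nM final; kinetic FL 480/540 nm, 6 reads q60 s. Buffer 50mM HEPES pH 7.8, 0.5mM EDTA, 1mM TCEP, 0.01% Tween-20, 0.1 mg/ml BSA.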

[14] = Primary qHTS for small molecule stabilizers of the endoplasmic reticulum resident proteome: Secreted ER Calcium Modulated Protein (SERCaMP) assay (AID 1508630); conditions: SH-SY5Y GLuc-SERCaMP (Gaussia luciferase released on ER calcium loss) secretion, thapsigargin, luminescence; series mostly up to 38.4 µM
How it was run: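 GLuc-SERCaMP-expressing SH-SY5Y cells, pretreated 16 h with compound, are challenged with thapsigargin to empty ER calcium stores; after 4 h, coelenterazine is added directly to the medium and luminescence is imaged.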

[15] = Stat Signaling Pathway (AID 446; active means well fitted curve in either direction with a large enough effect, not every such curve was filed as active;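 further: ME-180 cervical cancer cells given 40 pM IL-6 alongside compound; SIE-controlled beta-lactamase reporter measured as 460/530 nm FRET emission ratio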); conditions: ME-180 SIE beta-lactamase reporter, IL-6 stimulated, 5 h; at 7.69 µM (top of the series) unless noted
How it was run: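 IL-6/STAT signaling read in ME-180 cells via an SIE beta-lactamase reporter. Stimulus was 40 pM IL-6 (its AC50) for 5 hrs, so both activation and inhibition register.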

[16] = target: Cytochrome P450 3A4 (Homo sapiens) (UniProt P08684); test: qHTS Assay for Inhibitors and Substrates of Cytochrome P450 3A4 (AID 884); conditions: recombinant CYP3A4, Luciferin-PPXE luminescence; series mostly up to 57.1 µM; further: potency means the concentration at half of the fitted maximal effect; nearly all actives have a fitted effect of over 50% in size
How it was run: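 20 nM human CYP3A4 with 25 uM Luciferin-PPXE (at KM) in 200 mM KPO4, preincubated 10 min with compound; NADPH regeneration started a 60 min RT reaction. Luciferin detected by luminescence, normalized to 57 uM ketoconazole as full inhibition.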

[17] = target: Cytochrome P450 2D6 (Homo sapiens) (UniProt P10635); test: qHTS Assay for Inhibitors and Substrates of Cytochrome P450 2D6 (AID 891); conditions: recombinant CYP2D6, luciferin-ME EGE luminescence; series mostly up to 57.1 µM; further: potency means the concentration at half of the fitted maximal effect; nearly all actives have a fitted effect of over 60% in size
Cytochrome P450 2D6 (Homo sapiens), sequence (P10635 whole entry, looked up): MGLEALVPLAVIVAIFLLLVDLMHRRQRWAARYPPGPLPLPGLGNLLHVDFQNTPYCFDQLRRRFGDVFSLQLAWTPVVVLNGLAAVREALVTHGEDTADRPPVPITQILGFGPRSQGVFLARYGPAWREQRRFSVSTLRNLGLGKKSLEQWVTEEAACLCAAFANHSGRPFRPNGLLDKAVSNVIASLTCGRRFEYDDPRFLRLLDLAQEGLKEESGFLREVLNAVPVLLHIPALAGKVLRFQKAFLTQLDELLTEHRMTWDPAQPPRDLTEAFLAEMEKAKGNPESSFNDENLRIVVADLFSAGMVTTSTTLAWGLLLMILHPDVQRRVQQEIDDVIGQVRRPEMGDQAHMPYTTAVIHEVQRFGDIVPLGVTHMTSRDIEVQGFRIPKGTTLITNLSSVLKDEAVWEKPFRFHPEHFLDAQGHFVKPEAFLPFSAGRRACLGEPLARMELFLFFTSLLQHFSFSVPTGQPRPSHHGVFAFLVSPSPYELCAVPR
How it was run: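 Human CYP2D6 (5 nM) with 30 uM Luciferin-ME EGE (at Km) in 100 mM KPO4, compound preincubated 10 min, then NADPH regeneration system for 60 min at room temperature. Luciferin read by luminescence; normalized to 1.43 uM quinidine.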

[18] = qHTS Assay for Identification of Small Molecule Agonists for Hypoxia Response Element Signaling Pathway (AID 914; active means well fitted activation curve with a large enough effect in the signal ratio, with a control signal flat, not every such curve was filed as active; the % refers to the signal ratio); conditions: ME-180 (cervical carcinoma) HRE-bla reporter, beta-lactamase ratio, CoCl2, 17 h; activation: hits give high values
How it was run: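 Read-out: CCF4 FRET ratio of 460nm to 530nm emission (excitation 405nm) after 2.5 hours at room temperature, taken from HRE-bla ME-180 cells that had been exposed to compound and EC50 CoCl2 for 17 hours.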

SMILES | Potency [1] | activity change, negative = inhibition [2] | Potency [3] | activity change, negative = inhibition [4] | Potency [5] | Potency [6] | Potency [7] | Potency [8] | Potency [9] | Potency [10] | Potency [11] | Potency [12] | Potency [13] | outcome [14] | activity, negative = inhibition [15] | Potency [16] | Potency [17] | activation [18]
CCNc1ncc2nc(-c3cc(F)cc(F)c3)c(=O)n(CCc3ccccc3)c2n1 | > 11.4 µM | 109% [activator] (active) | 25.1 µM (active) | 137% [activator] (active) | > 9.22 µM | > 46 µM | inactive | inactive | inactive | inactive | inactive | inactive | 20 µM (active) | inactive | – | – | – | –
Cc1cccc(CNc2ncncc2-c2ccccc2Cl)c1 | > 11.4 µM | -12.3% | 3.16 µM (active) | – | > 46 µM | > 46 µM | inactive | – | inactive | inactive | inactive | inactive | inactive | inactive | -14.1% | 0.199 µM (active) | 2 µM (active) | -10.3%
CCNc1ncc2nc(-c3cccs3)c(=O)n(Cc3cccs3)c2n1 | > 11.4 µM | 9.95% | 1.26 µM (active) | – | > 9.22 µM | > 46 µM | inactive | – | inactive | inactive | inactive | inactive | inactive | inactive | – | 6.31 µM (active) | – | –
O=c1c(-c2ccccc2)nc2cnc(N3CCOCC3)nc2n1C[C@H]1CCCO1 | > 11.4 µM | 17% | 3.16 µM (active) | – | > 9.22 µM | > 46 µM | inactive | inactive | inactive | inactive | inactive | inactive | inactive | inactive | 20.8% | – | – | –
Cn1c(=O)c(-c2ccc(Cl)cc2)nc2cnc(OCc3ccccc3)nc21 | > 11.4 µM | -12.6% | 0.794 µM (active) | – | > 9.22 µM | > 46 µM | inactive | inactive | – | inactive | inactive | inactive | inactive | inactive | -4.02% | – | – | –
Cc1nc2cncnc2n(Cc2ccccc2Cl)c1=O | > 11.4 µM | -18% | – | -1.6% | > 9.22 µM | > 46 µM | inactive | – | – | inactive | inactive | inactive | inactive | inactive | -18.9% | – | – | –
